# “And” between values parts separate entries of the source, which are not always exact repeats. Identical values can stand only once. Counter-ions that a name gives are not always drawn.
# Columns and labels:
# Test in all cases: cell viability relative to vehicle control; higher = less cytotoxic
# Details in all cases: 10 µM
# K562 = tested on: K562
# Procedure, shortened: (§1)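 Screening covered the Selleck bioactive, kinase and epigenetic probe libraries, less identity-inconsistent compounds, on CRISPR-edited mutant clones and isogenic wild-type clones of four leukaemia lines. Cells, at 2000 per well in 50 µL medium, received a single 10 µM acoustically dispensed dose. After 48 h the supernatant was removed and CellTiter-Glo luminescence was read. Viability was analysed in Genedata Screener as percent of the on-plate vehicle control.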
# MARIMO = tested on: MARIMO
# Procedure, shortened: as §1
# MOLM14 = tested on: MOLM14
# Procedure, shortened: as §1
# OCI-AML2 = tested on: OCI-AML2
# Procedure, shortened: as §1
Structure (SMILES),cell viability (K562; SRSF2 genotype: SRSF2 P95H/wt),cell viability (K562; SRSF2 genotype: SRSF2 wt/wt),cell viability (MARIMO; SRSF2 genotype: SRSF2 P95H/wt),cell viability (MARIMO; SRSF2 genotype: SRSF2 wt/wt),cell viability (MOLM14; SRSF2 genotype: SRSF2 P95H/wt),cell viability (MOLM14; SRSF2 genotype: SRSF2 wt/wt),cell viability (OCI-AML2; SRSF2 genotype: P95H/wt),cell viability (OCI-AML2; SRSF2 genotype: wt/wt)
CC(C)NCC(O)COc1cccc2ccccc12 (configuration not stated) [Propranolol HCl],94% and 88.3%,97.6%,86.2%,92.9%,94.2%,98.2%,84.7%,97%
CC(C)=C[C@H]1C[C@](C)(O)[C@@H]2[C@H]3CC[C@@H]4[C@@]5(C)CC[C@H](OC6OC[C@H](O)[C@H](O[C@@H]7O[C@H](CO[C@@H]8O[C@H](CO)[C@@H](O)[C@H](O)[C@H]8O)[C@@H](O)[C@H](O)[C@H]7O[C@@H]7OC[C@@H](O)[C@H](O)[C@H]7O)[C@H]6O[C@@H]6O[C@@H](C)[C@H](O)[C@@H](O)[C@H]6O)C(C)(C)[C@@H]5CC[C@@]4(C)C34CO[C@@]2(C4)O1 (some centres not stated) [Jujuboside A],109% and 107%,102%,101%,104%,109%,102%,91.6%,101%
CCCCC(=O)N(Cc1ccc(-c2ccccc2-c2nnn[nH]2)cc1)[C@H](C(=O)O)C(C)C [Valsartan (Diovan)],102% and 98.1%,105%,102%,112%,104%,106%,101%,112%
Nc1ccc(O)cc1 [4-Aminophenol],63.2% and 50.9%,83.5%,45.6%,50%,12.1%,23.2%,3.01%,12%
COc1cc(Cc2cnc(N)nc2N)cc(OC)c1OC [Trimethoprim],102% and 101%,94.4%,103%,104%,102%,104%,101%,101%
Nc1ncnc2c1ncn2C1CC(O)C(CO)O1 (configuration not stated) [2'-Deoxyadenosine monohydrate],113% and 106%,105%,96.4%,94.5%,102%,99.6%,95.5%,96.5%
OC[C@H]1O[C@H](OC[C@H]2O[C@H](O[C@]3(CO)O[C@H](CO)[C@@H](O)[C@@H]3O)[C@H](O)[C@@H](O)[C@@H]2O)[C@H](O)[C@@H](O)[C@H]1O [Raffinose],97.9% and 96.4%,95.4%,97.2%,103%,103%,98.1%,94.5%,98.6%
CN(C)Cc1cccc(N=C(c2ccccc2)c2c(O)[nH]c3cc(C(=O)N(C)C)ccc23)c1,88.8% and 90.6%,79.6%,60.9%,63.4%,38.4%,31.6%,38.5%,36.2%
c1ccc2c(CC3=NCCN3)cccc2c1 [Naphazoline hydrochloride (Naphcon)],102% and 99.6%,94.5%,106%,107%,97.1%,103%,97.8%,106%
CC1C(=O)OC2C(O)C34C5CC(C(C)(C)C)C36C(OC(=O)C6O)OC4(C(=O)O5)C12O (configuration not stated) [Ginkgolide B],110%,114%,111%,109%,107%,109%,113%,105%
Cc1nc2c(O)cccc2c(=O)[nH]1,94.6% and 99.4%,114%,99.4%,93.8%,95.6%,101%,94.2%,108%
CO/N=C(\C(=O)N[C@@H]1C(=O)N2C(C(=O)[O-])=C(C[n+]3cccc4c3CCC4)CS[C@H]12)c1csc(N)n1 [Cefpirome sulfate],100% and 107%,106%,94.2%,108%,103%,103%,101%,104%
CC/C(=C(\c1ccc(O)cc1)c1ccc(OCCNC)cc1)c1ccccc1 [Endoxifen HCl],21% and 29.8%,24.5%,66%,59.9%,23.2%,29.7%,17%,38.1%
CN1CCC(CNc2ccc3ncc(-c4cccc(OC(F)(F)F)c4)n3n2)CC1 [SGI-1776 free base],1.35% and 1.49%,2.08%,0.84%,2.75%,0.45%,0.48%,0.42%,0.66%
CN1[C@@H]2CC[C@H]1C[C@@H](OC(=O)c1c[nH]c3ccccc13)C2 [Tropisetron],92.1% and 89.1%,97.1%,87.4%,89%,105%,104%,91.8%,98.3%
C[C@@H]1CC[C@@]2(OC1)O[C@H]1C[C@H]3[C@@H]4CC=C5C[C@@H](O[C@@H]6O[C@H](CO)[C@@H](O[C@@H]7O[C@@H](C)[C@H](O[C@@H]8O[C@@H](C)[C@H](O)[C@@H](O)[C@H]8O)[C@@H](O)[C@H]7O)[C@H](O)[C@H]6O[C@@H]6O[C@@H](C)[C@H](O)[C@@H](O)[C@H]6O)CC[C@]5(C)[C@H]4CC[C@]3(C)[C@@]1(O)[C@@H]2C [Chonglou Saponin VII],0.5% and 0.49%,0.46%,0.43%,0.55%,0.44%,0.46%,0.37%,0.47%
COc1ccc2cc3[n+](cc2c1O)CCc1cc2c(cc1-3)OCO2 [Berberrubine],104% and 100%,111%,112%,98.3%,109%,109%,103%,99.1%
COc1cc(F)c(C(C)C)cc1-c1ccc(C(F)(F)F)cc1CN1C(=O)O[C@H](c2cc(C(F)(F)F)cc(C(F)(F)F)c2)[C@@H]1C [Anacetrapib (MK-0859)],97.5% and 95.6%,92.9%,91.2%,105%,98.7%,99%,91.8%,102%
CN(C)C1CCN(C(=O)c2ccc(NC(=O)Nc3ccc(-c4nc(N5CCOCC5)nc(N5CCOCC5)n4)cc3)cc2)CC1,34.1% and 32.1%,26.6%,43.2%,34.9%,22.1%,21.3%,10.5%,16.2%
O=C(CCN1CCN(C(=O)OCc2cc(Cl)cc(Cl)c2)CC1)c1ccc2[nH]c(=O)oc2c1,88.6% and 96.5%,94.5%,87.2%,106%,83.1%,98.8%,88.2%,109%

Structure (SMILES),cell viability (K562; SRSF2 genotype: SRSF2 P95H/wt),cell viability (K562; SRSF2 genotype: SRSF2 wt/wt),cell viability (MARIMO; SRSF2 genotype: SRSF2 P95H/wt),cell viability (MARIMO; SRSF2 genotype: SRSF2 wt/wt),cell viability (MOLM14; SRSF2 genotype: SRSF2 P95H/wt),cell viability (MOLM14; SRSF2 genotype: SRSF2 wt/wt),cell viability (OCI-AML2; SRSF2 genotype: P95H/wt),cell viability (OCI-AML2; SRSF2 genotype: wt/wt)
CC(C)(NS(=O)(=O)c1ccc2c(Cl)cnc(N=C(N)N)c2c1)C(=O)O,102% and 104%,104%,101%,111%,101%,102%,99.1%,117%
C#Cc1cccc(Nc2ncnc3cc4c(cc23)OCCOCCOCCO4)c1 [Icotinib],96.1% and 94%,94.2%,92.4%,98.3%,92.3%,98.4%,94.9%,94.5%
CO[C@H]1/C=C/O[C@@]2(C)Oc3c(C)c(O)c4c(O)c(c5c(nc6cc(C)ccn65)c4c3C2=O)NC(=O)/C(C)=C\C=C\[C@H](C)[C@H](O)[C@@H](C)[C@@H](O)[C@@H](C)[C@H](OC(C)=O)[C@@H]1C [Rifaximin (Xifaxan)],97.9% and 106%,98.1%,103%,107%,105%,101%,111%,98.7%
CC[C@H](C)C(=O)O[C@H]1C[C@@H](C)C=C2C=C[C@H](C)[C@H](CC[C@@H]3C[C@@H](O)CC(=O)O3)[C@H]21 [Lovastatin (Mevacor)],86.3% and 96.8%,68.8%,74%,68.5%,82.9%,100%,64.3%,77.8%
C#C[C@]1(O)CC[C@H]2[C@@H]3CCC4=CC(=O)CC[C@@H]4[C@H]3CC[C@@]21C [Norethindrone (Norethisterone)],103% and 101%,100%,101%,116%,98.3%,106%,107%,111%
CN1CCc2c(c3ccccc3n2Cc2ccc(C(=O)NO)cc2)C1 [Tubastatin A hydrochloride],77.4% and 88.8%,84.6%,67%,66.5%,43.8%,43.6%,51.1%,49.9%
CC(/C=C1\SC(=S)N(CC(=O)O)C1=O)=C\c1ccccc1 [Epalrestat],99.9% and 110%,107%,104%,102%,106%,103%,102%,95.3%
Cc1ccc(-c2cc(C(F)(F)F)nn2-c2ccc(S(N)(=O)=O)cc2)cc1 [Celecoxib],94.3% and 106%,94.1%,99.1%,104%,101%,101%,122%,96.5%
COc1ccc(C(=O)O)cc1O [Isovanillic acid],97.7% and 89.4%,95.3%,85.2%,97.5%,87.1%,90.6%,82.2%,86.7%
C[C@@H](O)[C@H]1C(=O)N2C(C(=O)O)=C(S[C@@H]3CN[C@H](C(=O)N(C)C)C3)[C@H](C)[C@H]12 [Meropenem],103% and 109%,106%,94.7%,96.9%,103%,101%,111%,101%
CO[C@H]1CC[C@H](N2C(=O)CNc3ncc(-c4ccc(C(C)(C)O)nc4)nc32)CC1,27.9% and 28%,29.7%,36.3%,32.3%,28.1%,24.1%,26%,29.6%
CN(CCNc1ccnc2cc(Cl)ccc12)CCNc1ccnc2cc(Cl)ccc12,17.1% and 23.8%,18.8%,19.4%,11.8%,0.51%,0.43%,0.35%,0.6%
Cc1cc(C(=O)O)n[nH]1,108% and 101%,103%,104%,111%,96.4%,111%,101%,104%
CC[C@@H]1C(=O)N(C)c2cnc(Nc3ccc(C(=O)NC4CCN(C)CC4)cc3OC)nc2N1C1CCCC1,1.43% and 2.65%,1.81%,6.52%,5.37%,0.17%,0.13%,0.53%,2.92%
CC(C)(C#N)c1ccc(N2C(=O)OCc3cnc4ccc(-c5cnc6ccccc6c5)cc4c32)cc1,78.7% and 82.1%,85.8%,83%,92.5%,66%,80.2%,74.5%,75.7%
O=CC[C@@H](O)[C@H](O)[C@H](O)CO [2-Deoxy-D-glucose],104% and 94.5%,99.2%,101%,107%,102%,101%,91.3%,108%
O=C(NCCO[N+](=O)[O-])c1cccnc1 [Nicorandil (Ikorel)],101% and 99.9%,108%,108%,108%,93.4%,99.1%,82.1%,94%
COc1ccc(CNCc2cccc3ccccc23)cc1,91.6% and 97%,95.1%,88.5%,97.4%,97.4%,101%,92.4%,101%
CCCCCCCCCC(C)=O [Methylnonylketone],93.2% and 96.8%,96.3%,96.2%,101%,97.7%,99.7%,99.5%,97.2%

# Source: the supplement of paper PMC10981050
